Results as given in PubChem BioAssay AID2551 (National Center for Advancing Translational Sciences (NCATS), 2010).
Hit rate of the full screen: of about 310,000 compounds, about 17,000 (5.5%) were called active. Inconclusive results (about 11%) are left out. Many of the other results were omitted from the sample, so actives are more common in it than they were. Unmarked numbers belong to inactive results. The call rests on the fitted dose curve; in most records, active means well fitted inhibition curve with a large enough effect; inconclusive means small, poorly fitted or top-dose-only effect, or effect the other way; inactive means no such curve, though single readings can be large or run the other way.

molecular target: Nuclear receptor ROR-gamma (Mus musculus) (UniProt P51450); test: qHTS for inhibitors of ROR gamma transcriptional activity; conditions: Drosophila S2 Gal4-RORgamma UAS-luciferase reporter, 20 h; series mostly up to 53.6 µM; activity change, negative = inhibition: at the top concentration; further: nearly all actives have a fitted effect of over 60% in size
Summary of the method: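 Stably transfected Drosophila Schneider cells are the test system, with ROR gamma fused to Gal4 and luciferase under UAS control; luminescence is read after 20 hr of 700 uM copper sulfate induction at ambient temperature.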
On the % scale 0 is the no-effect control and ±100 the full control effect; potency means the concentration at half of the fitted maximal effect.

Nuclear receptor ROR-gamma (Mus musculus), sequence (P51450 whole entry, looked up, the tested form may be a part): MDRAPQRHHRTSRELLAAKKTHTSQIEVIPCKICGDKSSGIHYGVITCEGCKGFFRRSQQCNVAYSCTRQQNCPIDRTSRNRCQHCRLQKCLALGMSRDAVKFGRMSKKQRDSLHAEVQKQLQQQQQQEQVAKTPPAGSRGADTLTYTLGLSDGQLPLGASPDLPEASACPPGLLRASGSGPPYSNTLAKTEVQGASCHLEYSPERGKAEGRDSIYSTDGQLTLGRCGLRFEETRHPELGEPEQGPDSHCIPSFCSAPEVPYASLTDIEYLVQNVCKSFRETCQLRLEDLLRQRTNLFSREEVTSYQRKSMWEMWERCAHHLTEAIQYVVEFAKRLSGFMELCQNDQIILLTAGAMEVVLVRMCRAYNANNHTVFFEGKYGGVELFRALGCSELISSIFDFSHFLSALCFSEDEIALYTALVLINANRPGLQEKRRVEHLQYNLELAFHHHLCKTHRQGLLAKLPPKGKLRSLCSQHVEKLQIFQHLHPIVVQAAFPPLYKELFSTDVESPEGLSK

SMILES	activity change, negative = inhibition	Potency
COC(=O)c1nc(NC(=O)c2ccccc2)n[nH]1	7.37%	
COc1ccc(C(C(=O)NC2CCCCC2)N(C(=O)c2snc(C(N)=O)c2N)c2ccccc2OC)cc1 (configuration not stated)	44.1%	
COc1ccc(-c2[nH]ncc2/C=N/NC(=O)c2cc(Br)ccc2O)c(OC)c1		2.24 µM (active)
CCOc1ccc(OCCSc2nc3ccccc3n2CC(=O)O)cc1	-12.8%	
CCCC[C@H]1COCCS(=O)(=O)N1Cc1cccc(Cl)c1	2.35%	
CCN(CC)S(=O)(=O)c1ccc(C(=O)N2CCN(C3=NS(=O)(=O)c4ccccc43)CC2)cc1	21.5%	
O=c1cc(-c2ccc(O)cc2)oc2c(-c3cc(-c4cc(=O)c5c(O)cc(O)cc5o4)ccc3O)c(O)ccc12	5.83%	
COc1ccc(C2CC(c3cccs3)=NN2C(=O)CCC(=O)O)cc1OC (configuration not stated)	-28%	
CC(NC(=O)Cn1cc(C(F)(F)F)cc(Cl)c1=O)c1ccccc1 (configuration not stated)	-10.7%	
N=c1c2c(-c3ccccc3)c(-c3ccccc3)oc2ncn1Cc1ccco1	22.8%	
CCOC(=O)c1sc2nc(C)[nH]c(=O)c2c1C	18.3%	
O=C(Cc1ccc(Cl)c(Cl)c1)Nc1ccc(SC(F)F)cc1	26.4%	
Brc1ccc(OCCn2ccnc2)cc1	-28%	
O=C1COc2ccc(S(=O)(=O)NCCc3ccc(Cl)cc3)cc2N1	-15.2%	
O=C(NCCc1cccc(F)c1)C1CCCN(c2nc3ccccc3s2)C1 (configuration not stated)	7.11%	
C=CCN1C(=NC(=O)COc2ccccc2)SC2CS(=O)(=O)CC21 (configuration not stated)	-31.6%	
Cc1nnc(SCC(N)=O)n1CC1CCCO1 (configuration not stated)	0.52%	
N#CNC1=NCN(CCc2ccccc2)CN1	-13.1%	
CCc1ccc(CNC(=O)C2CCCN(c3nc4ccccc4o3)C2)cc1 (configuration not stated)	24.5%	
CCCCCOC(=O)NCCOC(=O)Nc1ccc(C(=O)OCC)cc1	30.1%	
CCOC(=O)C1=C(O)CSC1=Nc1cccc(Cl)c1	-0.427%	
c1ccc(CN=C2Nc3ccccc3CS2)nc1		11.2 µM (active)
CN(C)CCOC1c2ccccc2-c2ccccc21	-25.2%	

SMILES	activity change, negative = inhibition	Potency
NC(=O)CSc1c[nH]c2ccccc12	-36.6%	
COCCN1C(=O)C(=O)/C(=C(/O)c2ccc(S(=O)(=O)N3CCOCC3)cc2)C1c1ccc(OC)c(OC)c1 (configuration not stated)	1.24%	
O=C1CN(C(=O)c2cc(F)cc(F)c2)c2ccccc2N1	0.531%	
O=C(COC(=O)c1ccc(F)cc1)NCCCc1ccccc1	-5.4%	
Oc1ccc(-n2nnnc2SCc2c(F)cccc2Cl)cc1	-29.8%	
COc1ccc(S(=O)(=O)Nc2ccc(O)c(Sc3nc4ccccc4s3)c2)cc1	1.49% [at 10 µM]	
Cc1c(Cl)cccc1NC(=O)CSc1ccc(-c2cccnc2)nn1	0.66%	
OC(CNC1CCCC1)COc1ccc(F)cc1 (configuration not stated)	-1.27%	
Cc1ccc(NC(=O)OCCNC(=O)c2ccncc2)cc1	16.2%	
Cc1c(OC(C)C(=O)NCC2CCC(C(=O)O)CC2)ccc2c1oc(=O)c1ccccc12 (configuration not stated)	13.2%	
O=C(NCc1ccco1)/C(=C/c1cccc([N+](=O)[O-])c1)NC(=O)c1ccco1	-3.55%	
Cc1cccc(C(=O)Nc2ccc(C(=O)N/N=C/c3cccc(C)n3)cc2)c1	1.91%	
COc1ccc(C2CC(c3ccc([N+](=O)[O-])cc3)=NN2C(C)=O)cc1 (configuration not stated)	21.7%	
CC(=O)N1c2ccc(S(=O)(=O)N3CCCC(C(=O)Nc4ccc(C)cc4C)C3)cc2CC1C (configuration not stated)	39.3%	
O=S(=O)(NC1CC2CCC1C2)c1ccc(Cl)cc1 (configuration not stated)	44% [at 1.91 µM]	
COc1cc(/C=N/NC(=O)c2ccccc2)ccc1OS(=O)(=O)c1ccccc1	-13.4%	
CCCC1CCC(=NNC(=S)NCCc2ccccc2)CC1 (configuration not stated)		5.01 µM (active)
O=C(Cc1cccs1)Nc1ccc([N+](=O)[O-])cc1	-3.22%	
O=C(/C=C/c1cn(-c2ccccc2)nc1-c1ccc2c(c1)OCCO2)NCCCN1CCOCC1		17.8 µM (active)
COc1cc(/C=C/CO)cc(OC)c1O[C@@H]1O[C@H](CO)[C@@H](O)[C@H](O)[C@H]1O	-1.73%	
O=C(N/N=C/C=C/c1ccccc1)C1CC1(c1ccccc1)c1ccccc1 (configuration not stated)		8.91 µM (active)
O=C1NCC(=O)N(Cc2ccccc2)/C1=C/c1ccccc1	20.5%	
COc1cccc(NC(=O)c2nn(-c3ccc(OC)cc3OC)c(=O)c3ccccc23)c1	-10.3%	

SMILES	activity change, negative = inhibition	Potency
Brc1ccc2nc(N3CCCC3)sc2c1	-43.7%	
COC(=O)Cn1c(O)c(N=NC(=O)OC)c2ccccc21	7.4%	
O=C(NC1CCCC1)C(c1ccc(Cl)cc1)N(C(=O)c1csnn1)C1CC1 (configuration not stated)	0.541%	
Cc1c(Br)c([N+](=O)[O-])nn1C(C)C(=O)Nc1nccs1 (configuration not stated)		20 µM (active)
Cc1cccc(/C=N/NC(=O)CNc2cccc3ccccc23)n1		14.1 µM (active)
COc1ccccc1CNC(=O)C1CCN(S(=O)(=O)c2ccc3c(c2)OCCO3)CC1	-14.7%	
COC(=O)c1cccnc1NC(=S)NC(C)C		1.78 µM (active)
CCOc1ccc(C(O)Cc2nc3ccccc3n2C)cc1 (configuration not stated)	11.9%	
CC(C)C(=O)Nc1cccc(NC(=S)NC(=O)C(c2ccccc2)c2ccccc2)c1		7.08 µM (active)
C=CCC1=C/C(=C\c2c(N)n3nc(CC(=O)N4CCOCC4)sc3nc2=O)C=C(OC)C1=O	20.9%	
Cc1[nH]n(-c2ccccc2)c(=O)c1/C=N/NC(=O)c1ccoc1C		0.251 µM (active)
CC1CCN(CC(O)COc2ccc(C(=O)c3ccccc3)cc2)CC1 (configuration not stated)	-4.49%	
CSc1nc(C)cc(SC(C(C)=O)C(=O)Nc2ccccc2)n1 (configuration not stated)		8.91 µM (active)
O=S(=O)(c1ccc(F)cc1)N1CCN=C1SCc1cccc(F)c1	0.749%	
C=CCn1c2ccccc2c2nnc(SC(CC)C(=O)Nc3nc(C)c(C(=O)OCC)s3)nc21 (configuration not stated)	-6.1%	
C[C@H](NC(=O)C1CCN(S(=O)(=O)c2ccccc2)CC1)C(=O)NCc1ccccc1	-4.29%	
Cc1ccc(-n2nc3c(c2NC(=O)c2ccc4c(c2)OCO4)CSC3)c(C)c1	-43.7%	
CN(CC(=O)NCc1ccc(Cl)cc1)S(=O)(=O)c1cccs1	21.2%	
CCCC(=O)N(CCc1ccccc1)Cc1nc2ccccc2c(=O)[nH]1	15.3%	
Cc1ccc(-c2nc(-c3ccncc3)no2)c(C)c1	-32.9%	
O=C(O)COc1ccc(-c2nccc(-c3cccs3)n2)cc1		5.62 µM (active)
